Assay outcomes from PubChem.
Rows were chosen to be rich in hits. Some 4.7% of all compounds tested hit in one or more screens of this group.
D1 agonist – agonists of human D1 dopamine receptor; HEK293 T-REx D1 cells, calcium flux, agonist mode; 1% of 360,000 active; activation, % at 2 µM; AID 504660; also: 0% is about no effect
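Inducible HEK293 T-REx D1 cells, force-coupled to calcium signalling, were plated at 4000 cells/well with tetracycline and held overnight at 30 C. After no-wash calcium dye loading, compound-evoked calcium rise over 180 s flagged agonists.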
D1 antag – antagonists of human D1 dopamine receptor. P21728. HEK293 TREx D1 cells, calcium flux, dopamine EC80; active compounds read low. activity change, negative = inhibition, % at 10 µM. 3.2% of 360,000 active. AID 504652; in the data active = activity change below about -30%; also: % is scaled to controls: 0 for no effect and ±100 for the full control effect
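After overnight tetracycline induction at 30 C, force-coupled D1 HEK293 cells took up a no-wash calcium dye at room temperature. Compounds were added and monitored 180 s, and the response to EC80 dopamine was then recorded.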
TRHR PAM – allosteric enhancers of human TRH receptor | AID 493056 | 0.66% of 360,000 active | enhancement, % at 2 µM | TRHR cells, fluo-8 calcium fluorescence, EC20 TRH enhancement; in the data active = enhancement above about 30%; also: 0% is about no effect
Target sequence (P34981 whole entry, looked up): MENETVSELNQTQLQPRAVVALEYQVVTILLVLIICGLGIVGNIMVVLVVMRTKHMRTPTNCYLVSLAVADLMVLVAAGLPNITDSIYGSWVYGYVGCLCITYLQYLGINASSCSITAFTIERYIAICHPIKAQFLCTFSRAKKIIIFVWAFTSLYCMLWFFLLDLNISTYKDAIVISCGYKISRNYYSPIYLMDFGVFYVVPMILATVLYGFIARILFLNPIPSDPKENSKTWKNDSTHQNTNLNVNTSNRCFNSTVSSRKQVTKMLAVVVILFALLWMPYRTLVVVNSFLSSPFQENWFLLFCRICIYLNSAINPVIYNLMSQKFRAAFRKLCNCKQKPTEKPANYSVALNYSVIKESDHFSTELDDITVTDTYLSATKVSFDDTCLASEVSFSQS
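TRHR-expressing cells loaded with fluo-8 calcium dye were read kinetically (ex 480/em 530) during compound addition, then stimulated with an EC20 of TRH (10 nM final). Enhancement of the Gq-mediated intracellular calcium response was scored.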
TRHR ag – activates the human TRH receptor; TRHR cells, calcium flux fluo-8, FDSS agonist mode; 0.18% of 360,000 active; AID 493084; P34981; activation, % at 2 µM; also: 0% is about no effect
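TRHR-expressing cells loaded with fluo-8 calcium dye; 23 nL library compound pin-transferred, kinetic FDSS fluorescence (Ex 480/Em 530) recorded about 180 s for agonist-induced calcium release, before a 10 nM TRH EC20 addition for potentiator mode.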
D1 potentiator – potentiators of human D1 dopamine receptor; P21728; AID 504651; HEK293 TREx D1 cells, calcium flux, dopamine EC20 potentiation; 0.036% of 360,000 active; potentiation, % at 10 µM; in the data active = potentiation above about 30%; also: 0% is about no effect
The depositor's hits bear a star; . = not tested or not shown. Rule as the data show it, unless noted: active = activation above about 30%; inactive = the rest.

SMILES	D1 agonist	D1 antag	TRHR PAM	TRHR ag	D1 potentiator
Cc1cc(Cl)ccc1OCC(=O)N(Cc1ccco1)Cc1ccco1	6	-11	-6	0	0
O=C(NCc1ccc2c(c1)CCN2C(=O)c1ccccc1)Nc1cccc(C(F)(F)F)c1	2	-43*	-5	0	-3
COc1ccc(Cn2c(=S)[nH]c3cc(C(=O)NCc4cccnc4)ccc3c2=O)cc1	3	10	1	1	-3
CCOC(=O)c1noc2ncn(CC(=O)O)c(=O)c12	3	5	5	0	0
Cc1ccc(N(CC(=O)N/N=C/c2cc(C)n(-c3ccccc3C)c2C)S(C)(=O)=O)cc1	0	-30*	33*	1	-9
CCN(CC)c1ccc(NC(=O)c2ccc(Br)o2)c(C)c1	35*	-1	8	0	-9
COc1cccc(-c2c(C(=O)N/N=C/c3ccoc3)nnn2-c2nonc2N)c1	77*	9	25	2	0
COc1ccc(CNC(=O)C(c2ccco2)N(C(=O)Cc2cccs2)c2cccnc2)cc1 (centres undefined)	6	-35*	-4	0	-3
COc1ccc(C(C)=O)cc1COC(=O)CNC(=O)c1ccc(Cl)cc1	4	-2	-8	-2	-5
CC1CCCC(C)N1C(=C(Cl)Cl)C(=C1SCCS1)[N+](=O)[O-] (centres undefined)	-2	30	-13	4	2
COc1ccc(S(=O)(=O)NCCc2cn3ccsc3n2)cc1OC	0	6	0	0	-3
CCOC(=O)c1ccc(NC(=O)COc2ccc(S(=O)(=O)NC(C)CC)cc2)cc1 (centres undefined)	17	-38*	4	0	-2
CCCn1c(=O)c(C(=O)NCCc2ccc(OC)cc2)c(O)c2ccccc21	17	7	-6	2	-2
COc1ccc(OC)c(NC(=O)c2nc(S(=O)(=O)Cc3ccc(F)cc3)ncc2Cl)c1	4	-35*	-4	-1	1
N#C/C(=C/c1ccc(-c2ccc(S(N)(=O)=O)cc2)o1)C(=O)Nc1ccccc1	4	-12	-6	1	0
C=C(C)C(=O)Nc1cccc(C2=NOC3(C2)C[C@@H](C(N)=O)N(C(=O)c2cc([N+](=O)[O-])cc([N+](=O)[O-])c2)C3)c1 (some centres undefined)	1	-16	0	0	-2
C=CCNC(=O)COC(=O)c1ccc(Cl)c(S(N)(=O)=O)c1	3	-37*	4	0	-15
Cc1nc2ccc(S(=O)(=O)N3CCN(S(=O)(=O)c4c(F)cccc4F)CC3)cc2s1	4	-8	1	0	28
O=C(NNC(=S)Nc1ccccc1Cl)c1ccccc1Br	11	0	-2	0	2
O=c1[nH]c(=O)n(Cc2ccco2)c2c1C(C(F)(F)F)(C(F)(F)F)N=C(CCC1CCCCC1)N2	26	23	4	2	-5
CCn1c(N2CCN(C(=S)NC)CC2)nc2ccccc21	2	-32*	22	0	-9
Cc1cccc(NC(=O)CN2C(=O)c3cccnc3Oc3ccc(Cl)cc32)c1C	7	-14	-4	1	0
COC(=O)c1ccc(OCC2c3cc(OC)c(OC)cc3CCN2C(=O)C(C)C)cc1 (centres undefined)	-1	4	8	0	0
Cc1cccc(OCCCCNCc2ccccc2)c1	8	15	-2	0	-3
COc1cc(C(=O)Nc2nonc2-c2ccc(Cl)cc2)cc(OC)c1OC	30*	14	2	8	3
SMILES	D1 agonist	D1 antag	TRHR PAM	TRHR ag	D1 potentiator
Cc1ccc(NC(=O)COC(=O)CCc2ccc(S(=O)(=O)N3CCOCC3)cc2)cc1F	14	-31*	-7	0	-4
COc1ccc(C(=O)OC(C(=O)c2ccccc2)c2ccccc2)cc1 (centres undefined)	13	-30*	4	1	-8
Cc1cccc(NC(=O)CSc2nnc(-c3ccncc3)n2CC2CCCO2)c1 (centres undefined)	0	3	6	0	-7
COC(=O)Cn1c(CN(C)Cc2ccccc2)nc2c1c(=O)n(C)c(=O)n2C	1	0	-4	0	4
COc1ccc(C2=NN(C(N)=S)C(c3ccccc3)C2)cc1 (centres undefined)	5	-30*	0	-1	1
CC(=O)c1ccc(NC(=O)c2ccc3snnc3c2)cc1	2	-24	-14	1	-3
CCOC(=O)c1c(C)[nH]c(C)c1S(=O)(=O)N(C)CC(=O)Nc1cccc(C)n1	2	-4	-3	-1	-3
CCC(Cc1ccccc1)NC(=O)CN1C(=O)COc2ccc(S(=O)(=O)N3CCCCCC3)cc21 (centres undefined)	3	-1	12	0	-5
Cc1ccc(C)c(NC(=O)c2cc(S(=O)(=O)N3CCN(c4cccc(Cl)c4)CC3)ccc2F)c1	-3	2	-1	0	0
Cc1ccc(Cl)cc1N1CCN(S(=O)(=O)c2cn(C)cn2)CC1	13	-35*	0	-1	-4
COc1ccc(C(CCN2CCCC2)c2c(O)cc(OC)cc2OC)cc1 (centres undefined)	6	-11	5	0	-2
CCc1ccc(-n2c(=O)c3sc4ccccc4c3n(CC(=O)N(CC)Cc3ccccc3)c2=O)cc1	5	-7	-8	0	2
CCCN1C(=O)/C(=C/c2c(NCCCOC(C)C)nc3c(C)cccn3c2=O)SC1=S	44*	-21	4	15	1
Cc1ccc2nc(Cl)c3cc(C(=O)N4CCCC(C)C4)sc3c2c1 (centres undefined)	0	11	2	-1	0
c1ccc(CN2C3=NCCCN3c3ccccc32)cc1	0	-1	6	0	-2
COc1ccccc1C(CNC(=O)CNC(=O)c1ccc(Cl)c(Cl)c1)N1CCCC1 (centres undefined)	9	-38*	-1	0	.
O=C(O)c1ccc(/C=C2/SC(=S)N(Cc3ccccc3)C2=O)cc1	2	2	4	0	30*
Cc1ccc(CCNC(=O)C23CN(Cc4ccccc4)CC2C(c2cccc([N+](=O)[O-])c2)=NO3)cc1 (centres undefined)	0	-10	34*	0	1
Cc1cc(C)nc(/N=C(\N)Nc2ccc(-c3ccccc3)cc2)n1	34*	0	-9	5	-2
Cc1noc(/C=C/c2ccco2)c1S(=O)(=O)N1CCC(C(=O)Nc2ccc(F)c(Cl)c2)CC1	10	-48*	4	-1	4
Cn1nnnc1SCC(=O)Nc1ccc(Oc2ccc(Cl)cc2)cc1	10	-30*	5	0	-2
COc1ccc(NC(=O)c2sc3nc4n(c(=O)c3c2C)CCC4)cc1Cl	0	-13	-7	0	-1
O=C(COC(=O)/C=C/c1cccc([N+](=O)[O-])c1)Nc1ccc(Cl)cn1	4	-49*	-1	0	-6
Cc1ccc(CNc2ncnc3c2cnn3-c2ccccc2)cc1	53*	60	-4	0	2
